PubChem BioAssay (NCI)
This is part of a sample that, as a whole, favours compounds with a hit. Of some 83,000 tested, about 20% had one in any assay.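 Values shown are percent growth following 48 h exposure of cells in 96-well plates to a single concentration of compound; below 10 was considered active.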 Unmarked numbers belong to inactive results. Active and inactive are the calls of the source.

Key:
Test in all cases: NCI-60 one-dose screen, 48 h (100 = growth as untreated, 0 = no growth, -100 = all killed)
Settings in all cases: 10 µM unless noted
EKVX NSCLC = system: EKVX NSCLC
SN12C renal = system: SN12C renal
UO-31 renal = system: UO-31 renal
TK-10 renal = system: TK-10 renal
ACHN renal = system: ACHN renal
CAKI-1 renal = system: CAKI-1 renal
A498 renal = system: A498 renal
CCRF-CEM leukemia = system: CCRF-CEM leukemia
MOLT-4 leukemia = system: MOLT-4 leukemia
SR leukemia = system: SR leukemia

Structure (SMILES) | growth (EKVX NSCLC) | growth (SN12C renal) | growth (UO-31 renal) | growth (TK-10 renal) | growth (ACHN renal) | growth (CAKI-1 renal) | growth (A498 renal) | growth (CCRF-CEM leukemia) | growth (MOLT-4 leukemia) | growth (SR leukemia)
CC(=O)c1ccc(Nc2nc(SC(C)C)nc(-c3ccccc3)c2C#N)cc1 | 111% | 97% | 82.1% | 101% | 86.2% | 88% | 42.3% | 96.1% | 96.4% | 91.5%
CCOC(=O)c1sc(N)c(C(=O)OCC)c1C | 25.9% | 54.9% | 31.3% | 41.1% | 52.9% | 39.1% | 13.4% | 42% |  | 47.2%
N[C@@H](Cc1cn(-c2ccnc3ccccc23)nn1)C(=O)O | 98.5% | 93.2% | 88.2% | 101% | 96.1% | 97.3% | 110% | 103% |  | 95.1%
CS(=O)(=O)c1ccc(-c2nc3ccccn3c2C=Nc2ccc(Cl)cc2)cc1 | 100% | 81.6% | 61.4% | 110% | 49.4% | 42.9% | 79.1% | 61.8% | 64.9% | 96.8%
CCCC(=O)NC(c1ccc2c(c1)OC(F)(F)O2)c1cc(C)c2cccnc2c1O (stereo unspecified) | 23.1% | 19.4% | 6.46% (active) | 54.8% | 6.71% (active) | 12.8% | 6.01% (active) | 9.16% (active) | 15.3% | 13%
O=C(N/N=C/c1ccc(Br)s1)c1[nH]c2ccc(Br)cc2c1-c1ccccc1 | 40.9% | 56.3% | 48.6% | 109% | 26.7% | 22.8% |  | 9.08% (active) | 14.2% | 10.1%
COC(=O)C(Cc1ccccc1)NS(=O)(=O)/N=C1\NC(=O)NC1=C(Cl)Cl (stereo unspecified) | 104% | 96.8% | 81.3% | 118% | 98.1% | 100% |  | 37.8% | 79.3% | 82.9%
N=C1CC(=O)NN1C(=O)CSc1nc2sc3c(c2c(=O)n1-c1ccc(Cl)cc1)CCCC3 | 97.8% | 93.5% | 70.1% | 150% | 94% | 87.4% | 91.3% | 103% |  | 94%
N[C@@H](Cc1cn(-c2c3ccccc3nc3ccccc23)nn1)C(=O)O | 101% | 98.2% | 89.6% | 140% | 93.5% | 93.8% | 102% | 97.3% | 99.1% | 86%
COc1cc(/C=C/C(=O)c2ccc(C(F)(F)F)cc2)ccc1Oc1nc(NCCO)nc(N2CCOCC2)n1 | 93.7% | 86.9% | 70.5% | 111% | 86.2% | 82.7% |  | 4.08% (active) | 3.51% (active) | -8.21% (active)
CO/N=C1\CCc2c(sc(NC(=O)c3cccc(C(F)(F)F)c3)c2C(N)=O)C1 | 30.7% | 15.6% | -16.4% (active) | -17.1% (active) | -23.7% (active) | 11.3% | -43.3% (active) | 67.9% |  | 37.1%
C#Cc1nc(C2=C(C)C(=N\O)/C(=N/O)C2)cs1 | 95.7% | 98.2% | -92.4% (active) | 196% | 78.7% | 93.7% |  | 87.1% | 88% | 54.4%
Fc1ccc(-c2cc3nc(C(Cl)Cl)nc(-c4ccc(Cl)cc4)n3n2)cc1 | 5.99% (active) | 53.3% | 27.4% | 17.3% | -63.6% (active) | -23.3% (active) | -38.8% (active) | 56.8% |  | 3.51% (active)
COc1cc(N=Cc2sc(Nc3nccs3)nc2O)cc(OC)c1OC | 82.2% | 94.7% | 59% | 224% | 86% | 69% |  | 72% | 78.2% | 63.9%
COc1ccc(-c2nc3ccc(-c4nnc(SCC(=O)Nc5ccc(C(=O)/C=C/c6ccccc6)cc5)o4)cc3[nH]2)cc1OC | 104% | 94.8% | 88.5% | 133% | 96.3% | 97% | 112% | 88.4% | 80.5% | 83.6%
COc1cc2cc(Oc3ccc(NC(=O)c4cccc(C(F)(F)F)c4)cc3)c(C)nc2cc1OCCN1CCCCC1 | 93.2% | 76.2% | 69.3% | 143% | 80.5% | 57.4% | 78.6% | 6.44% (active) |  | -40.6% (active)
COc1ccc(NC(=O)c2sc3nc(-c4cnccn4)cc(-c4cccs4)c3c2N)cc1 | 87.6% | 80.8% | 52.3% | 105% | 43.8% | 36.4% | 49.5% | 94.6% | 83.5% | 71.6%
COc1ccc(-c2nc3ccc(-c4nnc(SCC(=O)Nc5ccc(C(=O)/C=C/c6ccc(Cl)cc6)cc5)o4)cc3[nH]2)cc1OC | 91.9% | 94.9% | 87% | 134% | 94.3% | 100% | 100% | 100% |  | 73%
COc1cc(/C=C/C(=O)c2cc(OC)c(OC)c(OC)c2)ccc1Oc1nc(NCCO)nc(N2CCOCC2)n1 | 11.2% | 9.45% (active) | 20.9% | 20.9% | -52.5% (active) | 15.6% |  | 0.121% (active) | 6.72% (active) | -0.481% (active)
COc1ccc(C(=O)/C=C/c2ccc(Oc3nc(NCCO)nc(N4CCOCC4)n3)c(OC)c2)cc1 | 90.1% | 86.2% | 67.4% | 140% | 62.5% | 56% |  | 9.43% (active) | 10.6% | 5.16% (active)
Cc1cc(C(=O)Nc2sc3c(c2C(N)=O)CCC(=O)C3)ccc1OCCN1CCCCC1 | 107% | 92.5% | 94.8% | 148% | 91.1% | 98.3% | 120% | 77.1% |  | 81.6%
Nc1c(C(=O)c2ccc(Br)cc2)oc2nc(-c3cnccn3)cc(-c3cccs3)c12 | 102% | 97.9% | 87.1% | 172% | 103% | 95.2% |  | 100% | 95% | 91.7%
Cn1ccnc1C(=O)/C=C/c1ccc(NC(=O)Nc2ccc(F)cc2)cc1 | 39.3% | 53.8% | 56.6% | 106% | 49.5% | 55.1% |  | 12.6% | 11.6% | 3.97% (active)
Cc1sc2nc(NCc3ccccc3Cl)[nH]c(=O)c2c1C | 98.1% | 93.8% | 94.5% | 112% | 94.8% | 87.2% | 81.3% | 65.3% | 69.7% | 50.2%
O=c1/c(=C\c2ccc(-c3ccccc3)o2)sc2nc(-c3ccccc3)nn12 | 99.9% | 97.3% | 89% | 95.1% | 102% | 96.4% | 84.3% | 101% |  | 102%
CCOC(=O)c1sc(NCC(=O)Nc2cccc([N+](=O)[O-])c2)c(C(=O)OCC)c1C | -22.3% (active) | -11.5% (active) | -64.6% (active) | -12.2% (active) | -62.4% (active) | -17.5% (active) | -38% (active) | 7.16% (active) |  | 19.3%
